Consider 16 molecules from the supplement of paper PMC12632987.

In this assay the target is T1, USP38, Q8NB14.
T1 chain: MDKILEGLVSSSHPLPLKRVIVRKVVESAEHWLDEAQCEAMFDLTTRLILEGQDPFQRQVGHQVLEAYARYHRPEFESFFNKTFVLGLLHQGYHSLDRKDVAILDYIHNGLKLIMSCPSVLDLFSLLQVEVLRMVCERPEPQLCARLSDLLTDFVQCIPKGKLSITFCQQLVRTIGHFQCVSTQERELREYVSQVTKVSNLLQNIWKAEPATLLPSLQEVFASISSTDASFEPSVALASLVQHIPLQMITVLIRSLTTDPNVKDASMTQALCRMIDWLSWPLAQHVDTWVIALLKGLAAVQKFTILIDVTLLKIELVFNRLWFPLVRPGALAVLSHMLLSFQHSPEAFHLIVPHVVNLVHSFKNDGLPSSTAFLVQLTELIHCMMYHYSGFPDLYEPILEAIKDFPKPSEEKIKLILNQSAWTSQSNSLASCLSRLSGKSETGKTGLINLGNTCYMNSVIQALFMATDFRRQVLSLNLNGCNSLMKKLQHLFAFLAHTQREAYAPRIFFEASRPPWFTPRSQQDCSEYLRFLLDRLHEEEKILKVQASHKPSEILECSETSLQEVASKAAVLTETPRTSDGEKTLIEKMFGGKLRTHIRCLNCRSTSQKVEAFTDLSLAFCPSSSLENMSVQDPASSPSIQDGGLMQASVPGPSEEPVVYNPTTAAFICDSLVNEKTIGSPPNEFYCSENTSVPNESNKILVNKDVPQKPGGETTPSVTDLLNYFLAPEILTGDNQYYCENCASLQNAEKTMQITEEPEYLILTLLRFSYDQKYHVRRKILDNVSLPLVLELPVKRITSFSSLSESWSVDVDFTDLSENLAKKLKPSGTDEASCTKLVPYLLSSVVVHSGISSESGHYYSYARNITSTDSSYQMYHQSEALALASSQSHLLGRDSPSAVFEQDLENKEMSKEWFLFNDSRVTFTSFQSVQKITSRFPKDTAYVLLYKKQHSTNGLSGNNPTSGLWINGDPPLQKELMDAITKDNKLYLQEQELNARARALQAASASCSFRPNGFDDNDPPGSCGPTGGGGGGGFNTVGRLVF
As to the kind of experiment: median log2 fold change of GCK-ALFA target abundance (FLAG IP / Myc IP barcode read proportion) (log2 ratio); each designed protein is fused to an ALFA-tag nanobody in HEK293 cells to bring the named protein to FLAG-tagged glucokinase (GCK); Myc marks an untargeted standard; higher = target protein stabilised (more abundant). The note with it: target protein: 3xFLAG-MCP-GCK-ALFA reporter; HEK293 landing pad (RPLP). In a few lines: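 Sequencing of reverse-transcribed, amplified circular RNA barcodes from anti-FLAG and anti-Myc immunoprecipitates provided the readout for an ALFA-nanobody-fused binder library recombined into HEK293 landing-pad cells. Those cells were induced with 2 μg mL^−1 doxycycline, transfected with a plasmid expressing a FLAG-tagged target and a Myc-tagged standard, and lysed after 48 h. Target abundance is the per-binder median log2 ratio of FLAG to Myc barcode read proportions. Only barcodes at a proportion of ≥10^−7 in both replicates and binders with ≥3 barcodes per replicate were kept, with a 10^−6 pseudocount added before the two replicates were pooled.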

B1: usp_38_diff_out_15_114_143 (protein)
chain: SEEEEAEEELRRLEIEEGLRVAEELLAELEELRKRGRLTPAREERLLLGLEGLAILAIELGDEELARRVLEALRALAEISSPETRARAEALAAELEAAMA
Take B1: the “median log2 fold change” value was -0.119.

B2: usp_38_diff_out_15_17_145 (protein)
chain: DEEARRLELEAERAAMDAVIADARATLTRLAAKAKAAGWAEVAAEYEAAIAALDAGDLEAAAEHLERAARLLWDKNPRDATIAGGLAYALRRKVELDRLE
As to B2, the “median log2 fold change” value is -0.0496.

B3: usp_38_diff_out_14_75_138 (protein)
chain: SREEELRKRLEEAEARLAELVAQGKITGRKEVELRGILHIAREAIEAGRLEEAEKLLDIAEEALENPEKAKEIIDENEDFIVSTAKELALREIEEEEKRR
Take B3: the “median log2 fold change” value came to 0.163.

B4: usp_38_diff_out_15_17_144 (protein)
chain: DPESEALYREALRANIASVFDEAAAIAAKRAARAEAEGNAELAAALRRLRDLLEHRDETPLADIAAAARELAALAEEAGDYRTAAIAGGVAAAAEELAEL
As for B4, the “median log2 fold change” value came out at 0.158.

B5: usp_38_diff_out_15_85_150 (protein)
chain: TPEELKAEIEREIEEAERLLERAEELLRDPEAPLEEIRRVLDEAAEALGRADHLARELRRLSPEYRAYVEEVLKRLDELVDRLEELAREAFLREADELEA
Regarding B5, the “median log2 fold change” value was determined as 0.0224.

B6: usp_38_diff_out_15_85_151 (protein)
chain: SPEELKKKIEEKLEEARRLLEEARRLLADPNAPLEEIRKVLDEAARALGEAEHLARELRKLSPEYREEVEKYLKELDELVDELEALAREAFLREAEAQEA
In the case of B6, the “median log2 fold change” value stood at 0.0262.

B7: usp_38_diff_out_15_114_139 (protein)
chain: SEEEEAEEELRKLEIEQGKKVAEDLLAELERLAKEGRLTPAREERLLLGLKGLAKLAIELKDKELAELVLKALEAFAKISSPEHRKEAEKLAKELKEAMA
Consider B7, for which the “median log2 fold change” value stood at 0.292.

B8: usp_38_diff_out_15_114_142 (protein)
chain: SAEEEAEEELRELEIKAGKDVAEELLEELKELRKRGRLTPAREERLLLGLRGLAILAIELKNKELAELVLEALEEFAKISDPETRAEAEKLAAELKKAMA
As to B8, the “median log2 fold change” value is 0.0926.

B9: usp_38_diff_out_15_114_140 (protein)
chain: SAEEEAAEELRQREIAAGRDVARDLLAELRELKKRGRLTPAREERLLLGLEGLARLAIELGDEELARLVLEALDAFAEISDPETQARARALRAELEAAMA
For B9, the “median log2 fold change” value was found to be 0.0749.

B10: usp_38_diff_out_15_42_146 (protein)
chain: SQLEEELRLIVEAMEAERDRVVADVATLPEAKLKRLARRNLEGAKGEAERTGDPVAAEIAALYEEGLANPATLKAKMQEAVRLTYDRAIAEVRRRMEEEA
Take B10: the “median log2 fold change” value was -0.607.

B11: usp_38_diff_out_15_85_153 (protein)
chain: SPEEIKKEIEREIEEAERLIEEARRLLEDPEAPLEEVREVLDEAARHLGRAQHLARELRRLSPEYREFVKEAEKRLDELVDELEELAREAHLREAEELEA
On to B11, for which the “median log2 fold change” value is -0.141.

B12: usp_38_diff_out_15_85_149 (protein)
chain: KIEELKKQLQAAIDEAEALLAEAEALLKKGTPEALEAARKALDAAAKAIGQADQLLRELRKAGADKEELEAYQKRLDALTDRYEALARELFEKEMELQEK
Turning to B12, the “median log2 fold change” value came to 0.113.

B13: usp_38_diff_out_15_85_147 (protein)
chain: ALEELRRELEEAIREARRLLEEARKLLAEKTPEALKAAREALDRAAEHLGRAAELLRELRRAGADPAELARLQAELDELVDEYEKLALELFEKEIELQEA
For the molecule B13, the “median log2 fold change” value came to 0.0216.

B14: usp_38_diff_out_14_75_137 (protein)
chain: SRKEELRERLAEARARLDALVAEGRITGRLEVELRGILHIAEEAIEAGRLEEAERLLDIAERALDDPANARAIIRANEDFIVSTAKKLDLERIEEEEERR
As for B14, the “median log2 fold change” value turned out to be 0.124.

B15: usp_38_diff_out_15_114_141 (protein)
chain: SAEEEAAAELREREVAAGLAVARDLLAELEELARRGRLTPAREERLLLGLRGLARLAIELGDRELAEEVLRALDAFAAIASPELRAEAEALRAELEAAMA
In the case of B15, the “median log2 fold change” value turned out to be 0.234.

B16: usp_38_diff_out_15_85_152 (protein)
chain: SPEEIKKEIKKEIEKAKELIKEAKKLLKDPNAKLEEIRKVLDEAAKALGKAEYLARELRKLSPEYREEVKEYLKELDELVDELEKLEREAFLRMAEEQEA
Regarding B16, the “median log2 fold change” value came out at 0.113.
